Screening data deposited in PubChem BioAssay by Broad Institute.
NOMO-1 viab = STK33 inhibitor candidate reducing NOMO-1 cell viability; NOMO-1 AML viability, CellTiter-Glo luminescence, 72 h; AID 2330; inhibition, % (no concentration beside the values); hit rate 7.5% among 37,000; in the data active means inhibition above about 80%
PD-1 reverse act = activators reversing PD-1 mediated T-cell inhibition. primary human CD4 T cells, PD-L1 beads, CellTiter-Glo 96 h. activation, % (concentration not given with the values). 29,000 tested, under 10 active. AID 2316; call rule not given here;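 further: 0% = median vehicle wells and 100% = positive control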
STK33 inh = human STK33 kinase inhibition. Q9BYT3. hit rate 0.44% among 27,000. AID 2322. inhibition, % at 12.5 µM. ADP-Glo luminescence, MBP substrate; in the data active means inhibition above about 20%
Target sequence (Q9BYT3 whole entry, looked up): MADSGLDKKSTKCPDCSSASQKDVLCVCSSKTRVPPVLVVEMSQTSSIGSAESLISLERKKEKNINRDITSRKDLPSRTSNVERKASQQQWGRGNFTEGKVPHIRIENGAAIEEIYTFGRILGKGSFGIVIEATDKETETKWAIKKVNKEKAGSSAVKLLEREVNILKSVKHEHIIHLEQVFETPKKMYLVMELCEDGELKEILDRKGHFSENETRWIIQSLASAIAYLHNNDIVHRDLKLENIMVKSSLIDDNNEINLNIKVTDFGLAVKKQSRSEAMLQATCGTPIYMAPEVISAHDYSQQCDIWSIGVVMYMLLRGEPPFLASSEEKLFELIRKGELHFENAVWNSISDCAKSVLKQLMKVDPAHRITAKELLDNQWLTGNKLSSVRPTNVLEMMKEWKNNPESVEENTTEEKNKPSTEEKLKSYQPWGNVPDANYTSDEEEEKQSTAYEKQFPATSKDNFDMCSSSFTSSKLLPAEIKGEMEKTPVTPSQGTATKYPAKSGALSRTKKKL
* marks the source's active call; other numbers are inactive results; ? = inconclusive; nt = no result shown. The full list was thinned out, with hits kept by preference.

SMILES | NOMO-1 viab | PD-1 reverse act | STK33 inh
C=C1C(=O)[C@@]23CCC4[C@](C)(C(=O)O)CCC[C@@]4(C)[C@@H]2CC[C@@H]1C3 (stereo partly drawn) | nt | nt | -2
O=C(CC(NC1CC1)C(=O)O)c1ccc(Cl)cc1 (stereo not drawn) | 30 | 0 | 0
CC1=CC(C)C2(COC(=O)Nc3ccccc3)COC(c3cccnc3)C1C2C (stereo not drawn) | 105* | 0 | nt
CC1(C)NCCC12C(=O)N(Cc1ccccc1)c1ccccc12 (stereo not drawn) | 120* | -1 | nt
O=S1(=O)CCC(N(S(=O)(=O)c2ccc(F)cc2)S(=O)(=O)c2ccc(Cl)cc2)C1 (stereo not drawn) | 15 | 0 | -1
C[C@@H]1CN([C@H](C)CO)C(=O)Cc2cc(NC(=O)Cc3cn(C)c4ccccc34)ccc2O[C@H]1CN(C)Cc1ccc(-c2ccccc2)cc1 | ? | -3 | nt
N#Cc1c(NC(=O)CN2CCN(Cc3ccccc3)CC2)sc2c1CCCC2 | 7 | nt | 1
CC(=O)c1ccc(N2CCN(C(=S)Nc3ccc(S(=O)(=O)Nc4ncccn4)cc3)CC2)cc1 | 26 | nt | -5
CNC[C@H]1Oc2c(NC(=O)c3nc4ccccc4s3)cccc2C(=O)N([C@@H](C)CO)C[C@@H]1C | 16 | 1 | nt
Cc1ccc(S(=O)(=O)Nc2cccc3c2O[C@@H](CN(C)Cc2ccc(Oc4ccccc4)cc2)[C@H](C)CN([C@@H](C)CO)C3=O)cc1 | 42 | nt | nt
COc1ccc(OC)c(N(CC(=O)Nc2cccc(Cl)c2C)S(C)(=O)=O)c1 | -6 | 0 | -9
O=C(CN1CCOCC1)Nc1sc2c(c1C(=O)Nc1ccc(Br)cc1)CCCC2 | -12 | -3 | 8
Cc1ccc(NC(=O)c2ccc3c(=O)n(Cc4ccco4)c(=S)[nH]c3c2)cc1Cl | 121* | -1 | 8
COc1ccc(S(=O)(=O)N(C)CC(=O)Nc2cccc(Cl)c2C)cc1OC | 3 | -1 | 3
CCn1c(SCC(=O)Nc2cccc(Cl)c2Cl)nnc1-c1ccc([N+](=O)[O-])cc1 | 33 | -1 | 2
COc1cc(CC(CO)C(CO)Cc2cc(OC)c(O)c(-c3cc(CC(CO)C(CO)Cc4ccc(O)c(OC)c4)cc(OC)c3O)c2)ccc1O (stereo not drawn) | nt | nt | -10
C[C@H](CO)N1C[C@H](C)[C@H](CN(C)C(=O)Nc2ccc(C(F)(F)F)cc2)Oc2c(NS(=O)(=O)c3ccc(F)cc3)cccc2C1=O | 84* | -4 | nt
C[C@H](CO)N1C[C@H](C)[C@H](CN(C)C(=O)NC2CCCCC2)Oc2c(NC(=O)Nc3cccc4ccccc34)cccc2C1=O | 97* | -6 | nt
C[C@@H]1CN([C@@H](C)CO)C(=O)Cc2cc(NC(=O)Nc3cccc4ccccc34)ccc2O[C@@H]1CN(C)Cc1ccncc1 | 82* | -5 | 0
C[C@@H]1CN([C@@H](C)CO)C(=O)c2cc(NS(=O)(=O)c3ccc(Cl)cc3)ccc2O[C@H]1CN(C)Cc1ccc(C(F)(F)F)cc1 | 107* | -2 | 6
CC(C)S(=O)(=O)c1csc(C(=O)OCC(=O)c2ccc(Cl)cc2)c1N | 26 | 1 | nt
COC(=O)C(Cc1c[nH]c2ccccc12)NC(=O)C(NC(=O)C(C)NC(=O)/C=C/C(=O)O)C(C)c1c[nH]c2ccccc12 (stereo not drawn) | 7 | -1 | 154*
C[C@H](CO)N1C[C@H](C)[C@H](CN(C)Cc2ccccc2)Oc2ccc(NC(=O)Nc3ccc(C(F)(F)F)cc3)cc2CC1=O | ? | 0 | 0
COc1ccc(NC(=O)Nc2cccc3c2O[C@@H](CN(C)Cc2ccc(C(=O)Nc4ccccc4N)cc2)[C@@H](C)CN([C@@H](C)CO)C3=O)cc1 | 129* | -4 | nt
NC(=O)c1c(NC(=O)C2CC(=O)OC23CCCCC3)sc2c1CCCCC2 (stereo not drawn) | 8 | nt | -1
SMILES | NOMO-1 viab | PD-1 reverse act | STK33 inh
CC1CCc2c(sc3ncnc(SCC(=O)Nc4ccc5c(c4)OCCO5)c23)C1 (stereo not drawn) | 37 | 1 | 6
Cn1nc(-c2ccc(NCCN3CCOCC3)c([N+](=O)[O-])c2)c2ccccc2c1=O | 39 | 1 | -3
COc1cc2c(cc1OC)CN(C(=O)[C@@H]1[C@H]3C(=O)O[C@H](c4ccccc4)[C@H](c4ccccc4)N3[C@H](c3ccc(OCCO)cc3)[C@@]13C(=O)Nc1ccc(C#CC4=CCCCC4)cc13)CC2 | nt | nt | 18
COc1cc(OC)cc(-c2nc(N)c3c(C)c(-c4ccc(OC)c(OC)c4)sc3n2)c1 | 115* | -7 | nt
COc1cc2c(c(O)c1OC)C(=O)CC(c1ccc(O)cc1)O2 (stereo not drawn) | 20 | 0 | 10
CNCC(O)Cn1c2ccccc2c2ccccc21 (stereo not drawn) | 7 | -1 | -5
CCn1c(SCC(=O)Nc2ccccc2)nc2ccc(I)cc2c1=O | 15 | -1 | -4
c1coc(CNc2ncnc3c2sc2nc(N4CCOCC4)c4c(c23)CCC4)c1 | 19 | nt | 11
COc1ccc(C(=O)COC(=O)CN2C(=O)C3CC=CCC3C2=O)cc1 (stereo not drawn) | 31 | 1 | -1
C[C@H]1CN([C@@H](C)CO)C(=O)Cc2cc(NC(=O)Nc3ccc(C(F)(F)F)cc3)ccc2O[C@@H]1CN(C)C | 18 | 2 | -2
Cc1[nH]c2ccccc2c1C(c1ccccc1)N1CCN(C)CC1 (stereo not drawn) | 117* | -7 | nt
CC(=O)Nc1ccc(NC(=O)CNS(=O)(=O)c2c(C)cc(C)cc2C)cc1 | -3 | 5 | -6
COc1ccc(CN(C)C[C@@H]2Oc3ccc(NC(=O)Nc4ccc(C(F)(F)F)cc4)cc3C(=O)N([C@H](C)CO)C[C@@H]2C)cc1 | 114* | -3 | 2
O=C(CSc1nc2ccccc2c(=O)[nH]1)Nc1ccccc1C(=O)c1ccccc1 | 35 | 2 | 2
CC(C)S(=O)(=O)NC[C@@H]1CCCN(Cc2cccc(OCCO)c2)C1 | nt | nt | -5
COc1cc(C(Nc2ccccn2)c2cc(Cl)c3cccnc3c2O)cc(I)c1O (stereo not drawn) | 25 | nt | 0
C[C@@H]1CN([C@@H](C)CO)C(=O)c2cccc(NC(=O)C3CCCCC3)c2O[C@H]1CN(C)CC1CCCCC1 | 95* | nt | nt
C[C@@H]1CN([C@@H](C)CO)C(=O)c2cccc(NC(=O)Nc3ccccc3)c2O[C@@H]1CN(C)Cc1ccc(C(=O)O)cc1 | 10 | -1 | nt
CCN1/C(=C\C(=S)Nc2ccccc2)Sc2ccccc21 | 44 | 0 | nt
CC1(CC(=O)O)CCC2(O1)C(CO)=CCC1C(C)(C)C(O)CCC12C (stereo not drawn) | nt | nt | -4
C[C@@H]1CN([C@H](C)CO)C(=O)Cc2cc(NC(=O)Nc3ccc(C(F)(F)F)cc3)ccc2O[C@H]1CN(C)S(=O)(=O)c1ccc(F)cc1 | 6 | 1 | -1
Cn1c(SCC(=O)Nc2ccc(F)cc2)nnc1-c1ccc([N+](=O)[O-])cc1 | 1 | 1 | 27*
O=C(c1ccccc1)c1ccc(-c2ccccc2)cc1 | 91* | -1 | nt
O=C1S/C(=C\c2ccc(N3CCOCC3)o2)C(=O)N1c1ccccc1 | 132* | 0 | nt
C[C@@H]1CN([C@@H](C)CO)C(=O)c2cccc(NC(=O)Nc3ccc(C(F)(F)F)cc3)c2O[C@@H]1CN(C)C(=O)Nc1ccc(C(F)(F)F)cc1 | 115* | -4 | nt
O=C(O)c1c2c(nc3ccccc13)CCC(c1ccccc1)C2 (stereo not drawn) | -6 | 1 | nt
